“And” between values parts separate entries of the source, which are not always exact repeats. Equal values may be shown once. A structure can be active in one record and inactive in another. The source made the active and inactive calls. Unless noted, no rule for the calls is given here.
Experiments:
[1] = system: Hepatitis C virus NS3 helicase; test: HCV NS3 helicase inhibitors, primary screen, biochemical, fluorescence polarization, NIH Clinical Collection (AID 743270); details: NS3 helicase binding to Cy5-dT15 DNA, stronger effect = higher value, concentration not given here
[2] = target: Single-stranded DNA-binding protein (Escherichia coli (strain K12)) (UniProt P0AGE0); test: E. coli SSB displacement from DNA, counter-screen for HCV NS3 helicase inhibitor project, biochemical, fluorescence polarization, NIH Clinical Collection (AID 743271; in the data active = inhibition above about 28%); details: stronger effect = higher value, concentration not given here
[3] = fluorescence interference in NS3h assay format, artefact control for HCV NS3 helicase inhibitor project, biochemical, NIH Clinical Collection (AID 743272); details: fluorescence interference counterscreen, stronger effect = lower value;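 also: HCV NS3 helicase with a Cy5 labelled single stranded DNA probe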
[4] = stimulators of nuclear beta-catenin in C2C12, primary screen, imaging, WNT3A-conditioned medium, mouse C2C12, NPC library (AID 1117326; in the data active = nuclear beta-catenin stimulation mostly above about 4.2%, no sharp cut-off; inactive = mostly below about 10%); details: stronger effect = higher value
[5] = stimulators of insulin release from INS-1E, primary screen, cell-based, 5 mM glucose, NPC library (AID 1117329;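 active = compound raises insulin release from rat beta cells at 5 mM glucose, no numeric limit stated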); details: rat INS-1E insulin secretion, at 10 µM, stronger effect = higher value
[6] = growth inhibition of GSK3B-pretreated HCT116 cells – cell-based, CellTiter-Glo, 0.2 to 20 µM (AID 1117336;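 active = compounds lowering colon cancer cell viability after pretreatment blocking the GSK3B kinase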); details: HCT116 viability after GSK3B inhibitor, at 20 µM, stronger effect = higher value
[7] = inhibition of endothelial tube formation, primary screen, imaging, VEGF stimulated, CD31 staining, tube area, NPC library (AID 1117340;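 active = compound that reduces growth-factor-driven endothelial tube area in a mixed cell culture, no cutoff stated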); details: VEGF-stimulated ADSC/ECFC co-culture, at 10 µM, stronger effect = higher value
[8] = glucagon-like peptide 1 release enhancers, primary assay, NCI-H716 cell line, NPC library (AID 1117341;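 active = compound raises GLP1 secretion from the human gut endocrine cells, with no numeric limit stated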); details: NCI-H716 cells, at 10 µM, stronger effect = higher value
[9] = HCT116 colon cancer cell growth inhibition, primary screen, CellTiter-Glo luminescence, NPC library (AID 1117342;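 active = compounds that lower survival of HCT116 colon cancer cells in the luminescence readout, no numeric limit stated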); details: at 20 µM (top of the series)
[10] = CellTiter-Glo luminescent readout of SW480 viability loss, NPC library primary (AID 1117343;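 active = compounds that lower viability of the colon cancer cells in the luminescence readout, with no numeric limit stated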); details: CellTiter-Glo luminescence; at 20 µM (top of the series)
[11] = decreased DLD-1 cellular survival, CellTiter-Glo luminescent readout, NPC compound collection, primary HTS (AID 1117346;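 active = compounds that lower survival of DLD-1 colon cancer cells in the luminescence readout, no cutoff given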); details: DLD-1 viability, CellTiter-Glo luminescence; at 20 µM (top of the series)
[12] = target: 6-phosphogluconate dehydrogenase, decarboxylating (Homo sapiens) (UniProt P52209); test: 6PGD enzyme inhibitors, primary screen, biochemical, human, recombinant enzyme, NADPH absorbance (AID 1159550;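 active = at least 20% inhibition of 6-phosphogluconate dehydrogenase activity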); details: recombinant 6PGD, NADPH absorbance 341 nm; at 10 µM; stronger effect = higher value
Chain of 6-phosphogluconate dehydrogenase, decarboxylating (Homo sapiens) (P52209 whole entry, looked up): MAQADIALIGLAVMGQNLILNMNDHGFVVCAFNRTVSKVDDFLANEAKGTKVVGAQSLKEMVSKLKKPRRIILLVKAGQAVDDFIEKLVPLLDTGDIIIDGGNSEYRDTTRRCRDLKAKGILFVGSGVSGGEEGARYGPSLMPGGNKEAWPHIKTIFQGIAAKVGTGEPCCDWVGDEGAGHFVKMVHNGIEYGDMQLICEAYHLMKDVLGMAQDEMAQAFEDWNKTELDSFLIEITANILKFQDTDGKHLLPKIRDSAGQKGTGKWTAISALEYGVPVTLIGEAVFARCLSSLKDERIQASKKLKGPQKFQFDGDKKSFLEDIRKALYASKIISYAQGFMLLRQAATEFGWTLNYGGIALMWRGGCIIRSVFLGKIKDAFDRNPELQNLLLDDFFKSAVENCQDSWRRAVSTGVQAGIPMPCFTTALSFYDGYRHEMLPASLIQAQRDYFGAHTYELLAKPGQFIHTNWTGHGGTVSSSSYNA

[13] = differential killing of epithelial or mesenchymal cells, primary screen, imaging, PC-3E GFP, TEM4-18 mCherry, co-culture (AID 1345086;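 active = compounds killing one labelled cell type while sparing the other, by normalised counts and ratio limits, not self-fluorescent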;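 as to all read-outs here: cells exposed to compound for 72 h before imaging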;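 as to red/green cell ratio (normalised): normalised mesenchymal count divided by normalised epithelial count so high means epithelial killing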); details: imaging cell counts, at 1 µM; for red/green cell ratio (normalised): actives lie on both sides, counts scaled to control wells, 1 = unselective
[14] = sensitizers of A549 cells to miR-34 induction, primary screen, imaging, A549 dox-inducible miR-34, nuclei and caspase counts (AID 1347080;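 active = compounds whose cell count with miR-34 switched on is under 0.7 times the count with it off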); details: A549 miR-34 inducible, Hoechst nuclei count, 48 h
[15] = survival rescue of mitochondrial mutant cells in low glucose, primary screen, MELAS cybrids, Rieske KO mouse fibroblasts, CellTiter-Glo (AID 1508586;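 active = mean z-score across replicates of 1.96 or higher in either the MELAS or the Rieske mutant cell line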;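 also: z relative to plate mean and SD of compound and empty wells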)
[16] = target: NAD(+) hydrolase SARM1 (Homo sapiens) (UniProt Q6SZW1); test: SARM1 TIR NADase inhibitors, cell lysate, NAD-Glo luminescence (AID 1508614;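 active = compound whose remaining NAD level is above about 45 nM, limit read from the data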;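 also: higher remaining NAD means stronger inhibition of SARM1 NADase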); details: SAM-TIR HEK293T lysate NADase, at 1 µM, stronger effect = higher value
Chain of NAD(+) hydrolase SARM1 (Homo sapiens) (Q6SZW1 whole entry, looked up, the tested form may be a part): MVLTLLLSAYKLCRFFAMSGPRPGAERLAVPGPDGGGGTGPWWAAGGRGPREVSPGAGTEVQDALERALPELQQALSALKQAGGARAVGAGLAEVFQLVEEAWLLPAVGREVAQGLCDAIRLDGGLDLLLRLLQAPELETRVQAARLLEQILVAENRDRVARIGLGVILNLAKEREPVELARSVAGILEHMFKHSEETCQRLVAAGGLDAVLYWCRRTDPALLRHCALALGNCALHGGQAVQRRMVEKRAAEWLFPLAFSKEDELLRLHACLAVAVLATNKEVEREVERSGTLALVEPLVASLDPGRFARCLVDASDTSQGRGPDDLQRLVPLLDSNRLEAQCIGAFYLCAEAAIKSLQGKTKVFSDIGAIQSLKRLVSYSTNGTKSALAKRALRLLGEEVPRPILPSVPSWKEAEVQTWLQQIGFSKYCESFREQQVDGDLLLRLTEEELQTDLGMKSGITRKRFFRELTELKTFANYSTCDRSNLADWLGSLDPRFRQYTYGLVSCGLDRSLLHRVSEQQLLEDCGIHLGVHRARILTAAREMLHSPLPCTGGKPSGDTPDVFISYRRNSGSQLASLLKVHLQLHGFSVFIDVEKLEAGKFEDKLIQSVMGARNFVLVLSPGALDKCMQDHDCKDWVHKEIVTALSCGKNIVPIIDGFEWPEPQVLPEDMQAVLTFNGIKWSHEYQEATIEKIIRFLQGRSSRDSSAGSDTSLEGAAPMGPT

[17] = target: Mitogen-activated protein kinase 7 (Homo sapiens) (UniProt Q13164); test: ERK5 transactivation activators in reporter cells, primary screen, cell-based, HTS (AID 1508626;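 active = luciferase signal above three times the same-plate solvent-only control wells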;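 also: luciferase driven by Gal4-ERK5 fusion binding five Gal4 sites before minimal TATA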); details: HeLa Gal4-ERK5 transactivation, 18 h, at 5 µM, stronger effect = higher value
Chain of Mitogen-activated protein kinase 7 (Homo sapiens) (Q13164 whole entry, looked up, the tested form may be a part): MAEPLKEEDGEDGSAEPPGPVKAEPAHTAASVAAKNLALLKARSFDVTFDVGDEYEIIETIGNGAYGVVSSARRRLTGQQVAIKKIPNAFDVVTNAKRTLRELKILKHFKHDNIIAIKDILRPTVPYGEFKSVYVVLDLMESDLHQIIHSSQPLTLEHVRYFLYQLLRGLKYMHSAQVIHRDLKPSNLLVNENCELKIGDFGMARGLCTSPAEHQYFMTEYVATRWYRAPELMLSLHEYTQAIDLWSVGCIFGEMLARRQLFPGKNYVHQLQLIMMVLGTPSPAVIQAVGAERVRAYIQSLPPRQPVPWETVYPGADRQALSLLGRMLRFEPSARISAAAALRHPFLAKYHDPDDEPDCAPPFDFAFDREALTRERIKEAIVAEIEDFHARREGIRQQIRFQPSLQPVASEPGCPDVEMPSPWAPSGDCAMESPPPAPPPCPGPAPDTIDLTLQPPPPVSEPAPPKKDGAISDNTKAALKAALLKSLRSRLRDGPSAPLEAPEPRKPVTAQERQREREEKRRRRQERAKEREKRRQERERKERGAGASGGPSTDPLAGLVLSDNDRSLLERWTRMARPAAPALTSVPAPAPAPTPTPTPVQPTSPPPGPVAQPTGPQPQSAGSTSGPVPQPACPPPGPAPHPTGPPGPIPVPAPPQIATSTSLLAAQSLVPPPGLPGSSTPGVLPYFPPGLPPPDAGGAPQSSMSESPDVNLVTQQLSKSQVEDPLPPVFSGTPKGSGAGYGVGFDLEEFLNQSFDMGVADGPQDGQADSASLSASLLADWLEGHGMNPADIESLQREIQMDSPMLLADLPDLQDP

F380Y = test: modulators of BK channel variants, profiling panel, selectivity assay, cell-based, U2OS BacMam, thallium flux, beta subunits (AID 1259406;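 active = thallium flux through the channel raised or lowered by more than 3 SD from vehicle-only wells, actives on both sides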;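 also: initial slope of Thallos dye fluorescence rise after thallium is added; log ratio against the mean of 0.3% DMSO vehicle wells on the same plate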); details: at 30 µM
F380Y/beta2Delta = test: as above; details: at 30 µM
[18] = target: Calcium-activated potassium channel subunit alpha-1 (Homo sapiens) + Leucine-rich repeat-containing protein 26 (Homo sapiens) (UniProt Q12791+Q2I0M4); test: as above; details: F380Y/Slo1WT/gamma1, at 30 µM
Chain of Calcium-activated potassium channel subunit alpha-1 (Homo sapiens) + Leucine-rich repeat-containing protein 26 (Homo sapiens) (Q2I0M4 whole entry, looked up, one chain of several): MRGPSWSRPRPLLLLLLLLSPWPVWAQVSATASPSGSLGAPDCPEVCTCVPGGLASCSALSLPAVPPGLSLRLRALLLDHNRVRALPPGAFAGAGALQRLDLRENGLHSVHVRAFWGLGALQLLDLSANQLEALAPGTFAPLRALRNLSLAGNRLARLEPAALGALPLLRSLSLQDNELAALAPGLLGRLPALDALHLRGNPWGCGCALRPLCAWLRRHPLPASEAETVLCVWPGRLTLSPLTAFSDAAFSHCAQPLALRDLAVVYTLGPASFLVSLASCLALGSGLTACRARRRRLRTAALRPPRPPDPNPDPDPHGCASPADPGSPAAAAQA

[19] = measured here: epithelial PC-3E GFP cell survival
[20] = measured here: mesenchymal TEM4-18 mCherry cell survival
[21] = stronger effect = lower value, cell number ratio, induced over uninduced
[22] = measured here: relative caspase fold change +Dox/-Dox
[23] = measured here: total cells with miR-34 induction, stronger effect = lower value
[24] = measured here: total cells without miR-34 induction
[25] = MELAS cybrid survival, CellTiter-Glo 48 h, stronger effect = higher value
[26] = Rieske KO mouse fibroblast survival, CellTiter-Glo 72 h

Question: What does the source list for `CN(C)c1ccc(O)c2c1C[C@H]1C[C@H]3[C@H](N(C)C)C(=O)C(C(N)=O)=C(O)[C@@]3(O)C(=O)C1=C2O`?
Answer: inhibition [1]: -8.64% (inactive); inhibition [2]: 0.29% (inactive); fluorescence ratio [3]: 0.89 (inactive); nuclear beta-catenin stimulation ([4]; at 10 µM): 3.7% (inactive); nuclear beta-catenin stimulation ([4]; stimulation, at 2 µM): 6.6%; insulin secretion stimulation [5]: 1.5% (inactive); viability decrease [6]: -31.1% (inactive); tube area decrease [7]: 6.7% (inactive); GLP1 secretion stimulation [8]: -1.4% (inactive); inhibition of viability [9]: 17.9% (inactive); viability decrease (inhibition) [10]: 65.6% (active); viability decrease (inhibition) [11]: 74.4% (active); inhibition [12]: -17.9% (inactive); red/green cell ratio (normalised) [13]: 1.2 (inactive); normalised cell number [13, 19]: 0.99; normalised cell number [13, 20]: 1.19; fold change [14, 21]: 1.15 (inactive) and 0.819 (inactive) and 0.689 (active); fold change [14, 22]: 0.974 and 2.86 and 1.89; cell count [14, 23]: 2650 and 5110 and 3260; cell count [14, 24]: 2300 and 6240 and 4740; z-score [15, 25]: -2.76 (inactive) and 0.283 (inactive); z-score [15, 26]: -3.81 and -1.93; remaining NAD [16]: 10 nM (inactive); luciferase signal [17]: 52 AU (inactive); log fold change Tl+ flux (F380Y): -0.0263 (inactive); log fold change Tl+ flux (F380Y/beta2Delta): 0.045 (inactive); log fold change Tl+ flux [18]: 0.0283 (inactive)

Question: With `COc1cc([C@@H]2c3cc4c(cc3[C@H](O)[C@H]3COC(=O)[C@H]23)OCO4)cc(OC)c1OC` as the compound, how does the inhibition [1] read?
Answer: -0.45% (inactive)

Question: What about the inhibition [2] of the same compound?
Answer: 1.05% (inactive)

Question: What about the fluorescence ratio [3] of the same compound?
Answer: 1.03 (inactive)

Question: And the nuclear beta-catenin stimulation ([4]; at 10 µM)?
Answer: 81% (active)

Question: What about the nuclear beta-catenin stimulation ([4]; stimulation, at 2 µM) of the same compound?
Answer: 77%

Question: What about the insulin secretion stimulation [5] of the same compound?
Answer: 1.25% (inactive)

Question: What about the viability decrease [6] of the same compound?
Answer: 102% (active)

Question: And the tube area decrease [7]?
Answer: 109% (active)

Question: What about the GLP1 secretion stimulation [8] of the same compound?
Answer: 2% (inactive)

Question: What about the inhibition of viability [9] of the same compound?
Answer: 73.1% (active)

Question: And the viability decrease (inhibition) [10]?
Answer: 49.9% (inactive)

Question: And the viability decrease (inhibition) [11]?
Answer: 64% (active)

Question: And the inhibition [12]?
Answer: 10.7% (inactive)

Question: And the fold change [14, 21]?
Answer: 1.05 (inactive) and 1.04 (inactive) and 0.981 (inactive)

Question: And the fold change [14, 22]?
Answer: 0.525 and 0.993 and 1.97

Question: And the cell count [14, 23]?
Answer: 2300 and 1910 and 1870

Question: What about the cell count [14, 24] of the same compound?
Answer: 2200 and 1830 and 1900

Question: And the z-score [15, 25]?
Answer: -2.59 (inactive)

Question: And the z-score [15, 26]?
Answer: 1.94

Question: And the remaining NAD [16]?
Answer: 10 nM (inactive)

Question: And the luciferase signal [17]?
Answer: 92 AU (inactive)

Question: And the log fold change Tl+ flux (F380Y)?
Answer: 0.0196 (inactive)

Question: What about the log fold change Tl+ flux (F380Y/beta2Delta) of the same compound?
Answer: 0.00366 (inactive)

Question: What about the log fold change Tl+ flux [18] of the same compound?
Answer: 0.0135 (inactive)

Question: Which results are given for `Fc1ccc([C@@H]2CCNC[C@H]2COc2ccc3c(c2)OCO3)cc1`?
Answer: inhibition [1]: -1.19% (inactive); inhibition [2]: -1.64% (inactive); fluorescence ratio [3]: 0.99 (inactive); nuclear beta-catenin stimulation ([4]; at 10 µM): 2.2% (inactive); nuclear beta-catenin stimulation ([4]; stimulation, at 2 µM): 2.8%; insulin secretion stimulation [5]: 11.8% (inactive); viability decrease [6]: -148% (inactive); tube area decrease [7]: 46.2% (active); GLP1 secretion stimulation [8]: 1.4% (inactive); inhibition of viability [9]: 28.1% (inactive); viability decrease (inhibition) [10]: 23% (inactive); viability decrease (inhibition) [11]: 19.7% (inactive); inhibition [12]: -2.44% (inactive); red/green cell ratio (normalised) [13]: 0.99 (inactive); normalised cell number [13, 19]: 0.48; normalised cell number [13, 20]: 0.47; z-score [15, 25]: -0.279 (inactive) and -0.953 (inactive); z-score [15, 26]: -0.644 and -0.322; remaining NAD [16]: 10 nM (inactive); luciferase signal [17]: 168 AU (inactive)
